Source: PubChem
NOTCH ag – activates NOTCH signaling in reporter cells; AID 434982; 15,000 compounds, 0.4% hits; NOTCH signaling luciferase reporter cells, luminescence; activation, % at 2.5 µM; in the data active = activation above about 2.2%
TLR4 MyD88 blk – blocks binding of human TLR4 to MyD88. Cell-based TLR4-MyD88 binding inhibition assay. 16,000 compounds, 0.06% hits. AID 811. O00206. inhibition, % at 10 µM; in the data active = inhibition above about 45%
PME-1 Maybr inh – Maybridge compound blocking human PME-1; recombinant PME-1, FP-Rh probe fluorescence polarization; Q9Y570; 16,000 compounds, 0.5% hits; inhibition, % at 9 µM; in the data active = inhibition above about 30%
Nox1 inh – blocks human NADPH oxidase 1 activity; Q9Y5S8; HT29 cells, luminol chemiluminescence ROS; inhibition, % at 6.7 µM; 16,000 compounds, 0.81% hits
luminol inh ctr – counter-screen for Nox1 inhibitors: inhibitors of luminol chemiluminescence; HRP/luminol/H2O2 chemiluminescence counterscreen; inhibition, % at 6.7 µM; 16,000 compounds, 0.4% hits; AID 1823; also: reference of the scale not given here
KOR antag MB – antagonists of human kappa opioid receptor OPRK1, Maybridge library; 16,000 compounds, 0.4% hits; inhibition, % at 9 µM; OPRK1 cells, antagonist mode, fluorescence readout; in the data active = inhibition above about 50%
* hit, by the source's call. Most compounds without a hit are left out; they make up all but 2.6% or so of the library. Rule as the data show it, unless noted: active = inhibition above about 75%; inactive = the rest.

SMILES	NOTCH ag	TLR4 MyD88 blk	PME-1 Maybr inh	Nox1 inh	luminol inh ctr	KOR antag MB
CCOC(=O)C/C(C)=N/Nc1ccc([N+](=O)[O-])cc1	-1	-3	14	-45	16	14
Cc1onc(-c2ccccc2)c1C(=O)Cn1cc([N+](=O)[O-])nc1C	-1	2	4	38	3	5
O=[N+]([O-])c1cccc(-c2ccc(/C=N/NC(=S)NCc3ccco3)o2)c1	-1	-8	36*	-20	3	8
CNC(=S)N(C)NC(=S)Nc1ccc(OC)c(OC)c1	0	-11	0	84*	31	6
O=C(O)/C=C/C(=O)Nc1ccc(N2CCCCCC2)c(NC(=O)/C=C/C(=O)O)c1	2.4*	2	-6	18	5	9
O=C(NC(=S)Nc1cccc2nonc12)c1ccccc1	0	-7	-1	-5	-1	12
CC12CCC(=O)C=C1CCC2=O (centres undefined)	-1	53*	3	13	-5	-10
